From PubChem
Compounds with a hit are over-represented: about 2.8% of the library has one in this group of screens.
SENP8 block-1: SENP8 protease inhibitors, primary screen, biochemical, luminescence | Sentrin-specific protease 8 (Homo sapiens), Q96LD8 | purified SENP8, Z-RLRGG-aminoluciferin cleavage | inhibition, % at 10 µM | 330,000 tested, 1.2% active | AID 2540, 2010; in the data active = inhibition above about 50%
Target sequence (Q96LD8 whole entry, looked up): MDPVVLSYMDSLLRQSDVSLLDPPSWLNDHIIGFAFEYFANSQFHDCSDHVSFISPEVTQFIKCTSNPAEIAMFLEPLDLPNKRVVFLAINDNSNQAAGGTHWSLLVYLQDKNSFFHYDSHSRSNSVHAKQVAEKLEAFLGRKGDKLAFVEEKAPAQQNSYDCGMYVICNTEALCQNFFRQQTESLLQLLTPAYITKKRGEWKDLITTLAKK
SENP6 block: SENP6 protease inhibitors, primary screen, biochemical, luminescence, uHTS | Recombinant SENP6 catalytic domain, aminoluciferin luminescence | Sentrin-specific protease 6 (Homo sapiens), Q9GZR1 | 330,000 tested, 1.8% active | inhibition, % at 10 µM | AID 2599, 2010;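 active = inhibition above about 50% at the single tested dose, limit read from the data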;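 also: plate controls were DMSO wells with enzyme for no effect and DMSO wells lacking enzyme for full effect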
HSP90 inh: HSP90 inhibitors, primary screen, cell lysate, luminescence | Rabbit reticulocyte lysate, luciferase refolding luminescence, 3 h | inhibition, % at 5.6 µM | 290,000 tested, 0.91% active | AID 1789, 2009;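 active = inhibition above the screen-wide mean plus 3 SD, computed separately per campaign, cut at about 16% in these data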;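 also: 0% = DMSO wells and 100% = 60 µM geldanamycin wells; inhibitors lower the luminescence because luciferase stays unfolded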
SENP8 block-2: human SENP8 protease inhibitors, primary screen, biochemical, fluorescence, Nedd8 protein substrate, uHTS | 360,000 tested, 0.64% active | AID 602440, 2012 | recombinant SENP8 | inhibition, % at 20 µM; in the data active = inhibition mostly above about 40%, no sharp cut-off; inactive = mostly below about 27%
SENP7 block: SENP7 protease inhibitors, primary screen, biochemical, luminescence, uHTS; 330,000 tested, 1.5% active; inhibition, % at 5 µM; recombinant SENP7, Z-RLRGG-aminoluciferin luminescence, 40 min;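 active = inhibition above about 50% at the single test dose, limit read from the data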;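 also: plate controls were DMSO with enzyme for no effect and no enzyme buffer wells for full effect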
Target sequence (Q9BQF6 706-1050 limits assumed): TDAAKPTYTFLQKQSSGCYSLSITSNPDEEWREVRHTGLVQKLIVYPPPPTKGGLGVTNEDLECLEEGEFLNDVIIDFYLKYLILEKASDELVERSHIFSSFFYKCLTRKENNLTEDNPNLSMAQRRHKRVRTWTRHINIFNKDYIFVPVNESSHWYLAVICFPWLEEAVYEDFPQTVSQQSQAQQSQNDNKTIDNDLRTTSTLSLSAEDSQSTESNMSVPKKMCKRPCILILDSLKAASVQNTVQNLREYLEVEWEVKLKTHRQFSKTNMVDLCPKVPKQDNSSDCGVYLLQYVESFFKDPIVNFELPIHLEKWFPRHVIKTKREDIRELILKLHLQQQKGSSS
SENP8 conf: human SENP8 protease inhibitors, confirmation, biochemical, Nedd8 protein substrate, single concentration; purified SENP8, Nedd8-AMC/pro-Nedd8 cleavage fluorescence, 30 min; shares compounds with SENP8 block-2; inhibition, % at 25 µM; 1,400 tested, 15% active; AID 624319, 2012; in the data active = inhibition mostly above about 39%, no sharp cut-off; inactive = mostly below about 34%
Active calls of the source: *; · = no result shown.

SMILES	SENP8 block-1	SENP6 block	HSP90 inh	SENP8 block-2	SENP7 block	SENP8 conf
CC[C@@]1(C(=O)OC)N[C@H](CN(C)C(C)=O)[C@@H]2C(=O)N(Cc3ccccc3)C(=O)[C@@H]21	-0.8	-16.1	·	-1.7	11.0	·
COc1ccccc1CNC(=O)[C@H](C)N1C(=O)N2CCc3c([nH]c4ccccc34)[C@@]2(C)C1=O	7.5	-1.6	-1.3	42.8*	-0.1	14.0
C=CCn1c(C)cc(C(=O)CSc2nnc(NC(C)C)s2)c1C	1.9	10.6	0.8	44.0*	3.8	7.4
CCCCCCN1C=CC(=C/C=C(\C#N)C(=O)OCC)C=C1	-3.5	3.2	-0.3	36.5*	2.9	32.5
CCc1ccccc1N1C(=O)C2CC(C)=C(C)CC2C1=O (stereo not given)	0.2	-18.9	-1.0	40.8*	-0.2	3.3
O=C(NCc1cccs1)C1CCCN1C(=O)Nc1ccc(F)cc1 (stereo not given)	1.0	-13.2	-1.2	40.7*	9.0	13.3
O=C(O)CCCCCCCCCCCc1ccccc1	41.5	33.7	-0.6	55.6*	-1.7	2.9
CC(C)(C)c1cc(=O)n(-c2ccccc2)[nH]1	·	·	1.7	86.7*	·	27.0
O=C1CC(c2ccco2)CC(O)=C1C=NCC1CCNCC1 (stereo not given)	8.1	7.2	5.4	65.3*	5.0	12.3
CSCC[C@H](NC(=O)[C@@H]1CSC2c3ccccc3C(=O)N21)C(=O)N1CCC[C@H]1CO (stereo not given in full)	-7.8	9.3	-4.4	61.7*	-15.1	8.4
CCCn1c2ccc(F)cc2c2nnc(NN)nc21	-0.4	9.1	-6.5	69.9*	-2.9	16.9
CC(C)[C@H](NC(=O)N1c2ccccc2NC(=O)[C@@H]1C(C)C)C(=O)N1CCC(C(=O)O)CC1	5.7	8.1	-0.9	44.9*	3.5	-4.3
Cc1ccc(NC(=O)c2noc3c2CCC3)cc1C	·	·	2.2	27.5	·	·
COc1ccc(N(CCC#N)C(=O)/C(C#N)=C\c2cccs2)cc1	-11.0	-19.1	5.2	33.5*	-2.1	9.9
O=C(/C(=C(\[O-])c1ccccc1)[n+]1ccc2ccccc2c1)c1ccc(Cl)cc1	11.4	10.9	2.2	46.3*	18.0	61.7*
CCCN1C=CC(=CC=C(C#N)C#N)C=C1	2.2	-3.9	6.0	50.4*	-4.1	9.3
CC(=O)NCC(=O)N[C@@H](CC(=O)OCc1ccccc1)C(=O)OCc1ccccc1	-1.9	-11.1	-2.2	43.8*	1.5	22.3
COc1ccc(C(=O)/C=C(\C)Nc2ccc(NC(C)=O)cc2)cc1	4.4	10.6	-0.2	20.6	10.5	·
Cc1ccc2oc(C(=O)NCC(c3ccco3)N(C)C)c(C)c2c1 (stereo not given)	4.0	2.4	4.1	10.7	-0.7	·
CC(=O)Nc1ccc(S(=O)(=O)NC2=C(N3CCN(C)CC3)C(=O)c3ccccc3C2=O)cc1	18.7	33.9	-0.5	23.6	23.2	·
COCOc1cc(O)c(C(=O)/C=C/c2ccccc2)c(OCOC)c1	11.9	6.9	·	50.6*	-8.9	6.1
CC(C)c1ccc(OCc2cccc(C(=O)N/N=C/c3cccnc3)c2)cc1	·	·	11.5	5.0	·	·
O=C1C2=C(c3ccccc31)[N+](=O)C1CCCCC1N2[O-] (stereo not given)	27.8	49.9	-1.8	83.6*	30.6	60.7*
CCOc1cc(/C=C2\N=C(SC)SC2=O)cc([N+](=O)[O-])c1OC(C)=O	10.1	16.2	-1.8	45.4*	-7.5	8.9
CO/N=C(/c1nonc1N)N1CCN(c2ccc([N+](=O)[O-])cc2)CC1	1.9	-2.6	0.2	41.0*	5.4	-0.1
SMILES	SENP8 block-1	SENP6 block	HSP90 inh	SENP8 block-2	SENP7 block	SENP8 conf
C1CCN(c2nc3nonc3nc2NCC2CCOCC2)CC1	6.3	13.9	3.0	43.5*	8.5	22.5
COc1ccc(-c2cc(C(=O)N3CCCCCC3)no2)cc1OC	-14.8	-12.7	-2.7	-2.0	-4.6	·
Cc1csc(NC(=O)c2ccc(C)o2)n1	-12.6	15.0	7.9	-5.2	24.2	·
CCOc1ccc(CC(=O)Nc2sc(Cc3ccccc3)c(C)c2C(N)=O)cc1OCC	-6.5	6.7	-1.2	-60.1	3.3	·
c1ccc(CNCCC(Cc2ccccc2)c2ccco2)cc1 (stereo not given)	-4.7	-15.6	2.4	48.4*	3.7	-9.1
CC(=O)N/N=C(\C)C1COc2ccccc2O1 (stereo not given)	5.1	-2.6	0.2	40.8*	4.8	5.9
COc1ccc(/C=C/C(=O)O/N=C(\N)c2ccccn2)cc1OC	-9.0	4.7	·	-112.5	13.1	·
COc1ccccc1/C=N/Nc1cc(N(C)C)nc(N(C)C)n1	21.6	38.3	1.4	-74.2	48.5	·
O=C(NC1CCCCCC1)c1ccc(CS(=O)(=O)Cc2ccccc2F)o1	-2.6	-12.2	1.6	6.0	-2.6	·
Cc1nc2ccc(NC(=O)c3cc([N+](=O)[O-])cc([N+](=O)[O-])c3Cl)cc2s1	·	·	-5.8	40.8*	·	25.9
O=C(Nc1ccc2c(c1)C(=O)NC2=O)c1ccc(Cl)s1	-13.2	-21.9	7.0	-401.5	-22.5	·
CC(C)(Cc1ccc(O)cc1)NC(=O)CC(=O)N=Nc1c(O)[nH]c2cc(Br)ccc12	-7.0	-6.7	-0.6	22.4	4.7	·
CCC1(CC)Cc2ccccc2-c2[nH]c(=S)[nH]c(=O)c21	-4.4	-15.9	·	-12.3	-2.5	·
CC(=O)N/C(=C\c1ccccc1)C(=O)OC(C)C(=O)c1ccccc1 (stereo not given)	-4.9	-14.5	·	-0.8	-7.7	·
COc1cc(/C=N/NC(=O)CCc2ccccc2)ccc1O	-5.4	4.1	0.5	-11.0	-1.7	·
CCOCCOc1cc(NCc2ccccc2)c2ncn(C(C)C)c2c1	·	·	·	40.1*	·	79.6*
O=C(CCN1CCN(c2ccccc2)CC1)N/N=C/c1ccc([N+](=O)[O-])o1	8.2	21.0	1.0	55.1*	4.1	38.6
C(=N\NC1=Nc2cccc3cccc1c23)/c1cccnc1	-6.3	5.1	-6.3	51.4*	2.2	26.9
CCOC(=O)C1CCCN(C(=O)c2cccc(S(=O)(=O)N(C)c3c(C)n(C)n(-c4ccccc4)c3=O)c2)C1 (stereo not given)	2.4	4.8	-1.2	5.6	-0.1	·
CCOc1ccc(C(=O)Nc2nc3ccccc3[nH]2)cc1OCC	2.1	-14.0	-2.6	-18.2	3.5	·
Cc1ccc(C(=O)Nc2ccccc2-c2ccccc2)o1	4.6	-8.9	0.2	6.1	7.0	·
CC1CCN(c2ccc(NC(=S)NC(=O)c3ccco3)cc2)CC1	-5.6	-17.0	-3.0	42.4*	-8.1	12.0
COc1ccc2c(Cl)c(-c3nnc4n3CCCCC4)sc2c1	-19.7	-8.3	-3.5	48.1*	-18.1	18.5
